# Results: PubChem BioAssay AID504332 (National Center for Advancing Translational Sciences (NCATS), 2011)
# In all, about 350,000 compounds went through this assay and about 31,000 (8.9%) were called active. Another 15% or so got no clear call; they are omitted. The call rests on the fitted dose curve; in most records, active means well fitted inhibition curve with a large enough effect; inconclusive means small, poorly fitted or top-dose-only effect; inactive means no such curve, though single readings can be large or run the other way. The list comes from a sample in which actives are over-represented; it also holds similar structures and randomly drawn compounds. Where a call stands in place of a potency, no number is given.
# Molecular target: Histone-lysine N-methyltransferase EHMT2 (Homo sapiens) (UniProt Q96KQ7)
# Experiment: qHTS Assay for Inhibitors of Histone Lysine Methyltransferase G9a; further: nearly all actives have a fitted effect of over 75% in size
# Conditions: G9a H3K9 monomethylation, AlphaScreen, 2 h; series mostly up to 59 µM
# Outline: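 AlphaScreen detection with an anti-monomethyl H3K9 antibody quantified product after a 2 h room-temperature reaction containing 500 nM biotinylated H3K9 peptide, 20 µM SAM and 20 nM enzyme, which had been preincubated 15 min with compound.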
# Potency means the concentration at half of the fitted maximal effect.
# Histone-lysine N-methyltransferase EHMT2 (Homo sapiens), sequence (Q96KQ7 913-1193 limits assumed): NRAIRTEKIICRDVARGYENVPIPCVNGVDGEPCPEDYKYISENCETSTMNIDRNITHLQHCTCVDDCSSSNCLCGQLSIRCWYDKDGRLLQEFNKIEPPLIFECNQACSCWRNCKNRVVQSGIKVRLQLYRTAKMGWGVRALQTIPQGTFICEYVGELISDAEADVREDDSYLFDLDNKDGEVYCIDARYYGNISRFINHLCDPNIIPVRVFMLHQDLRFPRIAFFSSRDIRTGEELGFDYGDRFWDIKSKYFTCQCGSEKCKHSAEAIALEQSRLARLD
SMILES,Potency,"activity, negative = inhibition"
Cc1ccc(NC(=O)C(=O)NCc2ccco2)c(C)c1,inactive,
CCOc1ccc(N=Cc2c(O)n(-c3cccc(C)n3)c(=O)c3ccccc23)cc1,inactive,
COc1cc(CN2CCC(n3nccc3NC(=O)CCCc3ccccc3)CC2)ccc1O,70.8 µM (active),
CCOc1ccccc1-n1c(SCC(=O)NCc2ccco2)nnc1-c1ccncc1,inactive,
COc1ccc(C(=O)N2CCC(c3nc4ccccc4o3)CC2)cc1,inactive,
Cc1cccc(C)c1OCC(=O)NC(Cc1c[nH]c2ccccc12)C(=O)O (centres undefined),inactive,
Cc1ccc(NC(=S)N(CCCN2CCCC2)Cc2cccn2Cc2ccc(Cl)cc2)cc1,50.1 µM (active),
Cc1ccc(S(=O)(=O)N2CCC(C(=O)NCCC3=CCCCC3)CC2)cc1C,,15.2% [at 0.501 µM] (inactive)
CC(C)(C)SCCSC1=CC(=O)CC(c2ccccc2)C1 (centres undefined),inactive,
Cc1nn(-c2ccccc2)c(Cl)c1/C=C/C(=O)c1ccc(O)cc1,15.8 µM (active),
CNC(=O)CN1C(=O)c2cccnc2Sc2ccccc21,inactive,
Cc1ccc(Oc2ccc(N)cc2)cc1,50.1 µM (active),
COc1ccc(C2C3=C(CCCC3=O)N(CC(=O)O)C3=C2C(=O)CCC3)cc1,inactive,
CC1CCCN(c2csc3ccc(F)cc3c2=O)C1 (centres undefined),inactive,
CC(C)C(=O)Nc1c2c(nn1-c1ccccc1)CSC2,inactive,
Fc1ccc(CSc2nc(NCc3ccccc3)c3ccccc3n2)cc1,inactive,
CC(=O)Nc1cc(C(=O)NCc2ccc(F)cc2)ccc1Sc1ccc(F)cc1,inactive,
O=C(CN1C(=O)NC2(CCCCC2)C1=O)NCCc1c[nH]c2ccccc12,inactive,
COc1ccc(C(=O)Nc2ccccc2C(=O)N/N=C/c2ccc(O)c(OC)c2)cc1,,-4.54% [at 2.33 µM] (inactive)
CCOc1ccc(CCNC(=O)Cn2nc(CC)n3c(cc4sc(CC)cc43)c2=O)cc1OCC,inactive,
COc1ccc(Br)cc1CNC(=O)c1cc(=O)[nH]c2ccc(S(=O)(=O)N3CCCC3)cc12,inactive,
Cc1cccc(N2CCN(C(=O)COCc3cc(-c4ccc5c(c4)OCO5)on3)CC2)c1C,inactive,
O=C(O)c1ccccc1-c1ccccc1C(=O)Nc1nccs1,inactive,
CCCn1c(C)cc(-c2csc(NC(=O)CCc3nc4ccccc4c(=O)[nH]3)n2)c1C,25.1 µM (active),

SMILES,Potency,"activity, negative = inhibition"
CCN(Cc1ccccc1)C(=O)c1cn(-c2cccc(OC)c2)c(=O)c2ccccc12,11.2 µM (active),
CCN(C(=O)Cc1c(C(=O)O)n(CC)c2ccccc12)c1ccccc1C,,26.7% [at 0.501 µM] (inactive)
COc1ccc(C2CC(c3cccs3)=NN2c2ccc(F)cc2)cc1OC (centres undefined),3.98 µM (active),
Cc1ccc(Cl)cc1NC(=O)/C(C#N)=C\c1cn(Cc2ccc(F)cc2)c2ccccc12,inactive,
O=C(C1Cc2ccccc2CN1C(=O)c1ccco1)N1CCN(c2ccccc2)CC1 (centres undefined),inactive,
CCn1c(COc2cccc(OC)c2)nnc1SCC(=O)N1CCOCC1,inactive,
CCCCn1c(N)c(N(CC(C)C)C(=O)c2cccc(S(=O)(=O)N3CCN(C(C)=O)CC3)c2)c(=O)[nH]c1=O,inactive,
COc1ccc(/C=N/NC(=O)c2cccc(C(F)(F)F)c2)cc1,inactive,
O=C(NC1CC(=O)N(c2ccc(Cl)cc2)C1)C1CCCC1 (centres undefined),inactive,
OC(COc1cccc2ccccc12)CN1CCN(c2ccccn2)CC1 (centres undefined),50.1 µM (active),
Cc1cnc(C)c(N2CCN(C(=O)C3CCC(=O)N(CCc4cccc(F)c4)C3)CC2)n1 (centres undefined),inactive,
CCc1nc(Nc2ccc3nccnc3c2)c2oc3ccccc3c2n1,inactive,
COc1ccc2c3c(c(=O)oc2c1)C1O[C@](CCCCN2C(=O)c4ccccc4C2=O)(Cc2c1ccc1ccccc21)O3,,-1.18% [at 2.33 µM] (inactive)
Cc1cccc(C2=N/C(=C/c3cccs3)C(=O)O2)c1,inactive,
O=C(c1ccc(F)c(S(=O)(=O)N2CCOCC2)c1)N(CCc1ccccc1)Cc1ccccc1,,-4.88% [at 102 µM] (inactive)
COc1ccc(C23NCCN2C(=O)c2ccccc23)cc1 (centres undefined),inactive,
O=C(CN1CCc2ccccc2C1)Nc1cccc(S(=O)(=O)N2CCOCC2)c1,,15.7% [at 12.7 µM] (inactive)
CCN(CC)CCNS(=O)(=O)c1ccc(/C=C/C(=O)O)cc1,39.8 µM (active),
Cn1cc(Cl)c(C(=O)NNC(=S)Nc2cccc(Cl)c2)n1,15.8 µM (active),
Cc1cccc(Cn2c(SCc3ccc(C(=O)N4CCC(C)CC4)cc3)nc3ccncc32)c1,inactive,
COc1ccccc1CN1CCC(CNC(=O)c2cnn(-c3ccccc3Cl)c2C2CCN(C(=O)OC(C)(C)C)CC2)CC1,inactive,
COc1ccc(NC(=O)CC2SC(N3CCCCC3)=NC2=O)cc1OC (centres undefined),,29.8% [at 12.7 µM] (inactive)
CCOc1cc(-c2noc(CCCC(=O)NC3CCCCC3)n2)ccc1OC,inactive,
CCOC(=O)c1ccc(NC(=O)CCn2cnnn2)cc1,inactive,

SMILES,Potency,"activity, negative = inhibition"
O=C(COc1ccccc1Cl)Nc1ccc2nc(SCC(=O)N3CCCC3)sc2c1,inactive,
O=C(NCC(c1ccc2c(c1)OCO2)N1CCN(c2ccccc2)CC1)C(=O)Nc1ccccc1F (centres undefined),inactive,
COc1ccccc1OCCNCC(O)COc1cccc2[nH]c3ccccc3c12 (centres undefined),inactive,
CCc1c(C)sc(NC(=O)C2c3ccccc3Oc3ccccc32)c1C(=O)OC(C)C,inactive,
CCn1cc(C(=O)N2CC=C(c3ccccc3)CC2)c(=O)c2ccc(C)nc21,79.4 µM (active),
O=[N+]([O-])c1ccc(NCCCN2CCOCC2)c(Cl)c1,,20.5% [at 2.33 µM] (inactive)
O=C(CSc1ncc(S(=O)(=O)c2ccc(Br)cc2)c(=O)[nH]1)Nc1ccc2c(c1)OCCO2,inactive,
Cn1c(SCc2ccc(F)cc2)nnc1-c1ccncc1,inactive,
CC(=O)c1c(C)n(-c2ccc(C)cc2)c2ccc(O)cc12,inactive,
COc1cccc(C(=O)Nc2ccc(N3CCCC3)cc2)c1,4.47 µM (active),
CC(C)NC(=O)c1ccc(Cl)cc1Cl,inactive,
O=C(NNC(=O)C1CCCC1)c1ccc(F)cc1,,20.9% [at 102 µM] (inactive)
O=C1CCC([N+](=O)[O-])C(c2ccccc2Br)N1 (centres undefined),inactive,
O=C(CSc1ccc(-c2ccco2)nn1)NCc1ccc2c(c1)OCO2,31.6 µM (active),
N#C/C(=C/c1ccc(-c2ccccc2[N+](=O)[O-])o1)C(=O)NCCN1CCCCC1,,16.8% [at 12.7 µM] (inactive)
C(=C\c1ccccc1)/CSc1nnc(-c2cccnc2)n1Cc1ccco1,50.1 µM (active),
CCCCCCC(=O)N(O)C1CC(=O)N(c2ccccc2)C1=O (centres undefined),0.794 µM (active),
Cc1oc2cc([N+](=O)[O-])c(O)c([N+](=O)[O-])c2c1C(=O)c1ccc(Br)cc1,17.8 µM (active),
Cc1ccc(C(=O)C(C)OC(=O)Cc2n[nH]c(=O)c3ccccc23)cc1C (centres undefined),,13.1% [at 2.33 µM] (inactive)
O=c1onc(-c2c(F)cccc2F)n1-c1ccccc1Cl,inactive,
O=C(Oc1ccc([N+](=O)[O-])cc1)c1ccc2ccccc2n1,12.6 µM (active),
Cc1cc(-c2ccc(/C=N/n3cnnc3)o2)c([N+](=O)[O-])cc1C,50.1 µM (active),
CC(C)OC(=O)CN1CCN(c2ccc(Cl)cc2)CC1,,1.33% [at 102 µM] (inactive)
CN1CCCN(S(=O)(=O)c2ccc3c(c2)OCCO3)CC1,inactive,

SMILES,Potency,"activity, negative = inhibition"
CCOc1ccc(NC(=O)c2nc(SCC)ncc2Cl)cc1,inactive,
CCc1noc(C)c1C(=O)N1CCCSC1=Nc1ccccc1OC,inactive,
CC(C)CN(C(=O)c1ccc2c(c1)OCO2)C1CCS(=O)(=O)C1 (centres undefined),inactive,
COc1ccc(CNC(=O)c2cc3cccc(OC)c3oc2=O)cc1,inactive,
Cc1sc2ncn(CC(=O)N3CCN(c4ccc(F)cc4)CC3)c(=O)c2c1S(=O)(=O)N1CCN(c2ncccn2)CC1,inactive,
CN1/C(=C\C=C2\N=C(c3ccc(F)cc3)OC2=O)C(C)(C)c2ccccc21,4.47 µM (active),
CCOc1ccc(-c2noc(CCC(=O)NC3CCCC3)n2)cc1OC,inactive,
Cc1ccc(CNC(=O)c2cc(-c3ccccc3C)n(CC3CC(c4cccc([N+](=O)[O-])c4)=NO3)n2)cc1 (centres undefined),,-36.4% [at 2.33 µM] (inactive)
Cc1cc(C)c(C)c(S(=O)(=O)N2CCN(C(=O)c3ccc4c(=O)n5c(nc4c3)CCC5)CC2)c1C,,-30.4% [at 0.501 µM] (inactive)
O=C(COC(=O)c1cccs1)NCc1cccs1,inactive,
COc1cc(Cl)c(NC(=O)C(NS(=O)(=O)c2cccs2)C(C)C)c(OC)c1 (centres undefined),inactive,
CCOC(=O)CSc1ncc(-c2cccc(Cl)c2)cn1,inactive,
CCN(CC)CCNC(=O)c1cc2c(=O)oc3ccc(C)cc3c2s1,inactive,
CCOc1cc(/C=N/NC(=O)c2cccc(S(=O)(=O)N3CCOCC3)c2)ccc1OCC(=O)N(C)C,inactive,
Cc1cc(C)cc(C(=O)NCC(=O)OCC(=O)N2CCCCC2)c1,inactive,
CC(C)(C)C(=O)N1CCC[C@@]1(CO)C(=O)O,14.1 µM (active),
C[C@@H](C(=O)Nc1ccc2ccccc2c1)[C@@H]1C[C@@]1(C)[C@@H](NC(=O)c1cccnc1)c1ccccc1,50.1 µM (active),
Cc1ccc(F)cc1S(=O)(=O)N1CCC(c2nc3ccccc3s2)CC1,inactive,
COc1ccc(NC(=O)CCCC(=O)c2ccccc2)cc1,inactive,
CCC(CC)COC(=O)C1=C(C)NC(=O)NC1c1ccc([N+](=O)[O-])cc1 (centres undefined),inactive,
S=C(NCCc1ccccc1)N1CCCCC1,,-19.5% [at 102 µM] (inactive)
Cc1ccccc1C(=O)NCCN=C1NS(=O)(=O)c2ccccc21,,-41.3% [at 102 µM] (inactive)
